Screening data deposited in PubChem by several laboratories.
Rpn11 inh: Rpn11 (human) deubiquitinase inhibition; O00487; human 26S proteasome, Ub4-pepOG fluorescence polarization; 20S core pre-blocked with epoxomicin; inhibition, % at 20 µM; hit rate 0.59% among 360,000;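 active means inhibition at 20 µM, scaled to each plate's controls, above about 33%, limit read from the data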
Target sequence (O00487 whole entry, looked up): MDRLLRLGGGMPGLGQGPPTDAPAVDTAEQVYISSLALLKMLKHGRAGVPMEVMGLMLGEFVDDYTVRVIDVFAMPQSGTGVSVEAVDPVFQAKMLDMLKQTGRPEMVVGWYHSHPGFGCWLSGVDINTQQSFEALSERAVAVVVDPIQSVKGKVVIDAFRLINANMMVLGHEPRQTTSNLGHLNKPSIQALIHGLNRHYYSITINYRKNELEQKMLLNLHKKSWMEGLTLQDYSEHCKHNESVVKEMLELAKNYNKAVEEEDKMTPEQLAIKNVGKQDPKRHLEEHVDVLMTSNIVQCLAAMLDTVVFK
Myeloid diff MLP: myeloid differentiation induction; ER-HoxA9 myeloid progenitors, lysozyme-GFP differentiation, flow cytometry; calls only at 10 µM; hit rate 1% among 360,000; AID 624256;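 active means normalized GFP-positive differentiation at or above the plate's own cutoff, the solvent-only control mean plus 3 SD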;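 further: cells exposed to compound for four days before flow analysis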
HNF4A DNA FP: change in binding of human HNF4 alpha to DNA. HNF4a-FITC DNA binding, fluorescence polarization, 1 h. activity change, % at 10 µM. hit rate 0.3% among 360,000. AID 1224865; in the data active means activity change above about 30%, passing the limit was not always enough
TPT1 inhibitor: blocks Candida albicans tRNA 2'-phosphotransferase | AID 1962 | hit rate 0.81% among 300,000 | inhibition, % at 5 µM | recombinant caTPT1, FP RNA substrate dephosphorylation;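 active means inhibition above the mean of all tested compounds plus 3 SD, set per screening campaign, cut at about 24% in these data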;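 further: plate controls were DMSO alone for no effect and ferristatin control at 100 nM for full effect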
Rpn11 confirm: Rpn11 inhibition confirmation, single concentration; purified human 26S proteasome, Ub4-pepOG fluorescence polarization; proteasome pretreated with epoxomicin; inhibition, % at 20 µM; shares compounds with Rpn11 inh; AID 602318; hit rate 29% among 1,900
MMP-2 inh: counter-screen for RPN11 inhibitors: inhibition of human MMP-2. inhibition, % at 20 µM. shares compounds with Rpn11 inh. hit rate 4% among 1,900. recombinant MMP-2, FRET peptide cleavage fluorescence;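 further: human MMP-2 activated beforehand with APMA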
Thrombin FP: blocks bovine thrombin, flagging nonselective RPN11 hits; shares compounds with Rpn11 inh; bovine thrombin cleavage of Ub4-pepOG, fluorescence polarization; inhibition, % at 20 µM; hit rate 13% among 1,900;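 active means mean inhibition at least 40% at 20 µM, or signal 3 deviations below plate average, so some actives read negative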;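 further: plate controls were thrombin with DMSO for no effect and buffer wells lacking thrombin for full effect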
* hit, by the source's call. Most compounds without a hit are left out; they make up all but 2.1% or so of the library. Unless noted, no stated cut-off is given here; in the data, active means inhibition above about 40%; inactive means the rest.

Screening Cc1cccc(N2CC(C(=O)Nc3cccc(S(=O)(=O)N4CCCCC4)c3)CC2=O)c1C (stereo not given) returned Rpn11 inh 1, Myeloid diff MLP inactive and HNF4A DNA FP 2.
`CC[n+]1ccccc1/C=C/c1ccc(N(C)C)cc1` gave Rpn11 inh 96*, Myeloid diff MLP inconclusive, HNF4A DNA FP 50*, Rpn11 confirm 84*, MMP-2 inh -92 and Thrombin FP 88*.
`COc1ccc(COc2ccsc2C(=O)Nc2ccc(Cl)c(Cl)c2)cc1` gave Rpn11 inh 44*, Myeloid diff MLP inactive, HNF4A DNA FP 1, TPT1 inhibitor 3, Rpn11 confirm 9, MMP-2 inh -20 and Thrombin FP -13.
Screening CCc1cccc(NC(=O)CCc2nc3sc4c(c3c(=O)[nH]2)CCCC4)c1 returned Rpn11 inh 47*, Myeloid diff MLP inactive, HNF4A DNA FP 7, TPT1 inhibitor 14, Rpn11 confirm 37, MMP-2 inh -27 and Thrombin FP 45*.
For Cc1cc(Cl)ccc1OCC(=O)NN1C(=O)C2C3C=CC(C3)C2C1=O (stereo not given) the results were Rpn11 inh -4, Myeloid diff MLP inactive, HNF4A DNA FP -2 and TPT1 inhibitor -2.
For CCOC(=O)c1cnc(SCc2nc(N)nc(Nc3ccc(F)cc3)n2)nc1N the results were Rpn11 inh 6, Myeloid diff MLP inactive, HNF4A DNA FP 0 and TPT1 inhibitor -3.
Screening NC(=O)c1ccc(NCCc2ccccc2)c([N+](=O)[O-])c1 returned Rpn11 inh -4, Myeloid diff MLP inactive, HNF4A DNA FP 3 and TPT1 inhibitor 0.
Screening COCCN(CC(=O)NCC1CCCO1)C(=O)CCC(=O)Nc1ccccn1 (stereo not given) returned Rpn11 inh -1, Myeloid diff MLP inactive, HNF4A DNA FP 0 and TPT1 inhibitor -2.
Screening CCOC(=O)Nc1ccc(C(=O)c2ccncc2)cc1 returned Rpn11 inh -2, Myeloid diff MLP inactive, HNF4A DNA FP 3 and TPT1 inhibitor 1.
For N#CC(C(=O)NCCc1ccccc1)c1nc2ccccc2nc1N1CCCCC1 (stereo not given) the results were Rpn11 inh 102*, Myeloid diff MLP inactive, HNF4A DNA FP 11, TPT1 inhibitor 0, Rpn11 confirm -81, MMP-2 inh -68 and Thrombin FP -79.
O=[N+]([O-])c1ccc(O)c(/C=N/NC2=NS(=O)(=O)c3ccccc32)c1 was read as Rpn11 inh 49*, Myeloid diff MLP inactive, HNF4A DNA FP 15, TPT1 inhibitor 3, Rpn11 confirm 90*, MMP-2 inh 22 and Thrombin FP 30.
For COc1ccc(NC(=O)CN(C)C(=O)CCNC(=O)c2ccccc2OC)cc1 the results were Rpn11 inh 0, Myeloid diff MLP inactive, HNF4A DNA FP -2 and TPT1 inhibitor 1.
COc1ccc(/C=C2\N=C(C(C)(C)C)OC2=O)c(OC)c1 was read as Rpn11 inh 0, Myeloid diff MLP inactive, HNF4A DNA FP -1 and TPT1 inhibitor 1.
CCCCCCSc1cc(-c2nc3cc(C)ccn3c2NC2CCCCC2)ccc1OC was read as Rpn11 inh 52*, Myeloid diff MLP inactive, HNF4A DNA FP 26, TPT1 inhibitor 8, Rpn11 confirm 11, MMP-2 inh 7 and Thrombin FP -12.
O=C(NCC1CC1)c1csc([C@@H]2O[C@H](CO)[C@H](O)[C@H](O)[C@H]2O)n1 was read as Rpn11 inh -5, Myeloid diff MLP inactive and HNF4A DNA FP 0.
Cc1c(C(=O)O)sc2nc(-c3cccs3)cc(C(F)(F)F)c12 was read as Rpn11 inh -5, Myeloid diff MLP inactive, HNF4A DNA FP 0 and TPT1 inhibitor 3.
NNC(=O)c1cc2ccccc2cc1NS(=O)(=O)c1ccccc1 was read as Rpn11 inh -4, Myeloid diff MLP inactive, HNF4A DNA FP 1 and TPT1 inhibitor -1.
